From PubChem BioAssay (NCATS)
Inconclusive results are not listed. Entries that show only a call come without a potency. Active and inactive are the calls of the source. The call rests on the fitted dose curve; in most records, active means well fitted inhibition curve with a large enough effect; inconclusive means small, poorly fitted or top-dose-only effect; inactive means no such curve, though single readings can be large or run the other way.
Potency means the concentration at half of the fitted maximal effect.

Each compound was assayed on Zika virus NS2B-NS3 protease (linked construct) (assay: Primary screen NINDS Rhodamine qHTS for Zika virus inhibitors (AID 1347160; further: nearly all actives have a fitted effect of over 55% in size)). Details: purified NS2B-NS3 protease, Rhodamine110 substrate fluorescence; series mostly up to 57.1 µM.
Source text: Avindra Nath, Ph.D., National Institute of Neurological Disorders and Stroke (NINDS), Bethesda, MD
Radhakrishnan Padmanabhan, Ph.D., Georgetown University (GU), Washington D.C.
Zika Virus causes congenital defects, including microcephaly and is associated with Guillain-Barre syndrome, eningoencephalitis and myelitis in infected adult. […] Using a target-based approach, we hope to establish a screening paradigm to uncover novel, cell-active NS2B-NS3 protease (Zika Virus) specific inhibitors from NCATS' collection of small molecules using qHTS.
Four assay panel was created to identify potential Zika Virus inhibitors. Namely, (1) GU unlinked NS2B-NS3 AMC tagged protease qHTS, (2) GU unlinked NS2B-NS3 Rhodamine tagged protease qHTS, (3) NINDS linked NS2B-NS3 AMC tagged protease qHTS, (4) NINDS linked NS2B-NS3 Rhodamine tagged protease qHTS. Active compounds were re-acquired and re-screened to confirm inhibition. Inhibitors were further screened against various confirmatory and counterscreens in dose response format.
Early Translation Branch (ETB)
National Center for Advancing Translational Sciences (NCATS), Rockville, MD
National Institute of Health (NIH), Bethesda, Maryland
For the linked assay, Nath lab (NINDS) provided the purified linked NS2B-NS3 protease which is consists of hydrophilic domain of NS2B linked to the NS3 protease domain by a flexible (-[…]-) linker. Control compound aprotinin is obtained from Thermo Scientific (#78432; Waltham, Massachusetts). Rhodamine110 substrate ([N-Cbz]-Nle-Lys-Arg-Arg-Rhod110-Arg-Arg-Lys-Nle-[N-Cbz]) was purchased from either Genscript or Bachem.
1536-well Protease (Rhodamine110 Substrate) Assay:
Briefly, 3 microL of enzyme (25 nM final concentration), in assay buffer (10 mM Tris-HCl pH 8.0 with 0.01% Tween 20) were dispensed into a 1,536-well solid-bottom black plate (Greiner Bio One, Monroe, NC). Twenty-three nL of compounds (final concentration range 7.28 nM to 114 microM) or control Aprotinin (final concentration range 3.47 nM to 114 microM) were transferred via Wako Pin-tool (Wako Automation, Richmond, VA). Samples were incubated (room temperature, protected from light) for 15 minutes followed by a 1 microL Rhodamine110 substrate addition (1.5 microM final concentration). Plates were then immediately read on a ViewLux High-throughput CCD imager (PerkinElmer, Waltham, MA) equipped with FITC fluorescence optics (480(20) nm excitation, 540(25) nm emission), then incubated (room temperature, protected from light) for 15 minutes (~15% conversion). The change in fluorescence intensity over the 15-minute reaction period was normalized against no-inhibitor and no-enzyme controls and the resulting percent inhibition data were fitted to a 4-parameter Hill equation. Aprotinin was used as intraplate control.
In the case of `Cc1csc(-c2nnc(Nc3ccc(Oc4ncccc4-c4ccnc(N)n4)cc3)c3ccccc23)c1`, the Potency is reported as “inactive”. `NC(=O)c1noc([C@H](CCCC2CCCCC2)CC(=O)NO)n1` was tested, and the Potency was “inactive”. With `CCCCC(F)(F)[C@@]1(O)CC[C@H]2[C@H](CC(=O)[C@@H]2CCCCCCC(=O)O)O1` the Potency was “inactive”. In the case of `CC1(C)CC(=O)c2c(C(F)(F)F)nn(-c3ccc(C(N)=O)c(NC4CCC(O)CC4)c3)c2C1` (stereo not given), the Potency is reported as “inactive”. With `O=C(CO)N1CCC(c2[nH]nc(-c3ccc(Cl)cc3)c2-c2ccncn2)CC1` the Potency was “inactive”. With `Cc1c(C(=O)Nc2ccc(N3C[C@@H](C)O[C@@H](C)C3)nc2)cccc1-c1ccc(OC(F)(F)F)cc1` the Potency was “inactive”. With `N#Cc1ccc(Oc2ccc3c(c2)COB3O)cc1` the Potency was “inactive”. For `NS(=O)(=O)c1cc(Cl)c(Cl)c(S(N)(=O)=O)c1`, the Potency was “inactive”. In the case of `c1ccc(CNc2nc(N3CCOc4ccccc43)nc3c2CCCC3)cc1`, the Potency is reported as “inactive”. With `COc1cc(Nc2nc3ccccc3nc2NS(=O)(=O)c2ccc(NC(=O)c3ccc(C)c(OC)c3)cc2)cc(OC)c1` the Potency was 3.16 µM (active). `CN1c2ccccc2C(=O)N2CCc3c([nH]c4ccccc34)C21` (stereo not given) was tested, and the Potency was “inactive”. In the case of `O=c1[nH]nc(OCCCc2ccc(Cl)cc2)c(NCc2cccnc2)c1Br`, the Potency is reported as “inactive”. For `CCN1C[C@H](C)n2c(c(O)c3c(=O)n(Cc4ccc(F)c(Cl)c4)nc(C(=O)NC)c32)C1=O`, the Potency was “inactive”. With `CNC(=O)c1c(-c2ccc(F)cc2)oc2cc(N(CCO)S(C)(=O)=O)c(C3CC3)cc12` the Potency was “inactive”. With `CN[C@@H](C)[C@H]1[C@H](O)C[C@@]2(C)[C@@H]3CC[C@H]4C(C)(C)[C@@H](NC)CC[C@@]45C[C@@]35CC[C@]12C` the outcome was “inactive [at 10.7 µM]”. For `O=C(CCCN1CCN(c2ccc(F)cc2)CC1)NC1c2ccccc2CSc2ccccc21` (stereo not given), the Potency was “inactive”. `CCNC(=O)c1noc(-c2cc(C(C)C)c(O)cc2O)c1-c1ccc(CN2CCOCC2)cc1` was tested, and the Potency was “inactive”. With `CCN1CCN(c2ccc(Nc3cc(N(C)C(=O)Nc4c(Cl)c(OC)cc(OC)c4Cl)ncn3)cc2)CC1` the Potency was “inactive”. For `C[C@H](c1ccc(F)cc1CCCC(=O)O)N(c1cc(F)ccc1F)S(=O)(=O)c1ccc(Cl)cc1`, the Potency was 14.1 µM (active). With `Fc1ccc(CNc2ncnc3ccc(F)cc23)cc1` the Potency was “inactive”. `COc1cc2nccc(Oc3ccc(NC(=O)Nc4cc(C)on4)c(Cl)c3)c2cc1OC` was tested, and the Potency was “inactive”. `CNC1CCC(N(Cc2cccc(-c3ccncc3)c2)C(=O)c2sc3ccccc3c2Cl)CC1` (stereo not given) was tested, and the Potency was “inactive”. With `CCN1CCC(n2cc(CNc3cc(Cl)c4ncc(C#N)c(Nc5ccc(F)c(Cl)c5)c4c3)nn2)CC1` the Potency was “inactive”. For `CNC(=O)c1ccc2c(C(=Nc3cccc(CN(C)C)c3)c3ccccc3)c(O)[nH]c2c1`, the Potency was “inactive”. In the case of `O=C(CC12CC3CC(CC(C3)C1)C2)Nc1cccc2nc(NCCNCCO)ccc12`, the Potency is reported as “inactive”. `Nc1[nH]nc2nnc(-c3c(-c4ccccc4)nn4ccccc34)cc12` was tested, and the Potency was “inactive”. With `COc1cc2ncnc(Nc3cc(Br)c(O)c(Br)c3)c2cc1OC` the Potency was “inactive”. For `CCCCn1c(=O)n(Cc2ccccc2F)c(=O)c2[nH]c(Cc3ccc(NC(C)=O)cc3)nc21`, the Potency was “inactive”. For `C[C@@]1(C(=O)Nc2ccc(F)nc2)CCCN1c1nc(Nc2cc(C3CC3)[nH]n2)c2cccn2n1`, the Potency was “inactive”. In the case of `CC1CCN(c2cc(N3CCN(C)CC3)ccc2NC(=O)c2cc(C#N)c[nH]2)CC1`, the Potency is reported as “inactive”. For `CCN(CCO)CCCOc1ccc2c(Nc3cc(CC(=O)Nc4cccc(F)c4)[nH]n3)ncnc2c1`, the Potency was “inactive”. With `C[C@@]1(c2cc(-c3cncnc3)c(F)cc2F)CCSC(N)=N1` the Potency was “inactive”. `CN1CCN(c2cccc(Nc3nc4c(-c5ccc(S(C)(=O)=O)cc5)cccn4n3)c2)CC1` was tested, and the Potency was “inactive”. With `O=C(Nc1ccc(OC(F)(F)F)cc1)c1sccc1NCc1ccnc2ccccc12` the Potency was “inactive”. For `Cn1cnc(-c2cc3nccc(Oc4ccc(NC(=S)NC(=O)Cc5ccccc5)cc4F)c3s2)c1`, the Potency was “inactive”. In the case of `COc1nc(C)cnc1NS(=O)(=O)c1cccnc1-c1ccc(-c2nnco2)cc1`, the Potency is reported as “inactive”. `Cc1cc2c(cc1C1(c3ccc(C(=O)O)cn3)CC1)C(C)(C)CCC2(C)C` was tested, and the Potency was 14.1 µM (active). In the case of `O=C1NC(=O)C(c2cnc3ccccn23)=C1c1cn2c3c(cccc13)CN(C(=O)N1CCOCC1)CC2`, the Potency is reported as “inactive”. In the case of `CCn1c(-c2nonc2N)nc2cncc(CNC3CCNCC3)c21`, the Potency is reported as “inactive”. With `O[C@@H](COc1cccc2ncccc12)CN1CCN(C2c3ccccc3[C@@H]3[C@H](c4ccccc42)C3(F)F)CC1` (stereo not given in full) the Potency was “inactive”.
